Only some compounds are listed: those with a hit (about 3.4% of all), similar ones and a draw of the others.
ssDAF12 agonist – S. stercoralis DAF-12 nuclear receptor activators, primary screen, cell-based, luminescence, HEK293, GRIP1 co-expression, lit1-tk-luc; 370,000 compounds, 1% hits; HEK293 ssDAF-12/GRIP1 lit1-tk-luc reporter; % of 3 µM dafachronic acid response; Nuclear hormone receptor DAF-12 (Strongyloides stercoralis); activation, % at 6.8 µM;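 active = activation above the mean over all tested compounds plus 3 SD, cut at about 0.9% in these data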
NF-kB expr up – activators of NF-kB expression in neurons, primary screen, cell-based, HTS; human neuronal cells, NF-kB reporter expression; hits give high values; 190,000 compounds, 1.6% hits; fold change at 12.5 µM; in the data active = fold change above about 3.3
hcDAF-12 act – H. contortus DAF-12 nuclear receptor activators, primary screen, cell-based, luminescence, HEK293, lit1-tk-luc reporter | 370,000 compounds, 1.4% hits | HEK293 hcDAF-12 lit1-tk-luc reporter; 0% DMSO, 100% Δ7-dafachronic acid | activation, % at 6.8 µM;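 active = activation above the mean of all tested compounds plus 3 SD, cut at about 5.5% in these data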
hgDAF12 agonist – H. glycines DAF-12 receptor agonists, primary screen, cell-based, luminescence, HEK293, GAL4 fusion, UAS-luciferase | HEK293 GAL4-hgDAF12 UAS-luciferase reporter, agonist luminescence; normalized to butyrate control | Nuclear hormone receptor DAF-12 (Heterodera glycines), GAL4 fusion | activation, % at 6.8 µM | AID 687014, 2013 | 370,000 compounds, 1.8% hits;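 active = activation above a cutoff set at the mean of all screened compounds plus 3 SD, cut at about 10% in these data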
APP 5'UTR act – activators of APP 5'UTR luciferase reporter, primary screen, SH-SY5Y cells; SH-SY5Y APP 5'UTR luciferase reporter, luminescence; zero percent = DMSO vehicle wells; activation, % at 2 µM; 190,000 compounds, 1% hits; AID 1276, 2008;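 active = activation above a set limit, based on mean plus 3 SD of controls, cut at about 140% in these data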
hgDAF12 conf – H. glycines DAF-12 receptor agonists, confirmation, cell-based, luminescence, HEK293, GAL4-LBD fusion; shares compounds with hgDAF12 agonist; HEK293 GAL4-hgDAF12 luciferase reporter, agonist mode; percent of butyrate response; activation, % at 6.8 µM; 3,300 compounds, 80% hits; AID 743050, 2013;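 active = mean activation over triplicate wells above the hit cutoff derived from the earlier primary screen, cut at about 11% in these data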
LXRb DAF12 ctr – LXR agonists, Gal4 luciferase reporter, confirmation, counter-screen for hgDAF-12 agonist project, cell-based, luminescence, HEK293, H. glycines campaign; shares compounds with hgDAF12 agonist; AID 743051, 2013; 3,300 tested, under 10 active; activation, % at 6.8 µM; 24 h;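 active = mean activation of the triplicate above a set limit carried over from the primary screen, none filed active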
Target sequence (P55055 whole entry, looked up, the tested form may be a part): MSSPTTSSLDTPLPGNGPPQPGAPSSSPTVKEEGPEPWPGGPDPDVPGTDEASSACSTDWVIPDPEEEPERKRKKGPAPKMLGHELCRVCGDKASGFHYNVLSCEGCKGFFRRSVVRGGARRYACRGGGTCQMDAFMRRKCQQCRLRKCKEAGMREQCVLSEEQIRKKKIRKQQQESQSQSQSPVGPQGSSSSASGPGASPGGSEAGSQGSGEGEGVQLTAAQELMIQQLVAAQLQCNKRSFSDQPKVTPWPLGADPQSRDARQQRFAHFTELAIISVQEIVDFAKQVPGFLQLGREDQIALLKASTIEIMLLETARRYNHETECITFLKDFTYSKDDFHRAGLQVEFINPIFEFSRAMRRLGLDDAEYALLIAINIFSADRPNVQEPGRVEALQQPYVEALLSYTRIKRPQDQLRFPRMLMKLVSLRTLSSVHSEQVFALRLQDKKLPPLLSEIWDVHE
Hits are given with their value; – = inactive; · = no result shown; ! = not active in a repeat.

SMILES	ssDAF12 agonist	NF-kB expr up	hcDAF-12 act	hgDAF12 agonist	APP 5'UTR act	hgDAF12 conf	LXRb DAF12 ctr
Cc1nn(C)cc1/C=C/C(=O)c1ccccc1	–	10.8	–	18.1	161.1	16.2	–
CCOc1ccc(/C=N/OCC(=O)Nc2ccc3c(c2)OCO3)cc1	–	–	–	–	–	·	·
O=C1c2cccn2CC2Cc3ccccc3N12 (configuration not stated)	–	·	6.5	15	·	17	–
Cc1ccc(S(=O)(=O)Nc2ccc(-c3nc4ccc(C)cc4s3)cc2)cc1	–	–	–	–	–	·	·
O=C(NC1CCCCN(Cc2cccc(Cl)c2)C1=O)c1cccs1 (configuration not stated)	–	·	–	–	·	·	·
Cc1cc(C)c(C)c(OCC(=O)O/N=C(\N)c2cccnc2)c1	–	·	–	–	·	·	·
Cc1cc(NC(=O)OC2CCCCC2)ccc1[N+](=O)[O-]	–	·	–	17	·	14	–
CCCCNc1ncnc2c1cnn2-c1ccc(Cl)cc1	–	7.2	–	16	–	24	–
CCC(C)N(C(=O)CSc1nnc(-c2cc(OC)c(OC)c(OC)c2)o1)C(C)CC (configuration not stated)	–	·	–	–	·	·	·
Cn1cc(SCC(=O)Nc2nccs2)c2ccccc21	–	–	–	20	–	14	–
CCOC(=O)CC[C@@H]1CC[C@]2(CCCN(Cc3ccc(OC)cc3)C2)O1	–	·	–	–	·	·	·
CCN(Cc1ccccc1)S(=O)(=O)c1ccc(F)cc1	–	·	–	–	·	·	·
Clc1ccc(-c2nnc(-c3ccccc3Cl)o2)cc1	–	5.3	–	14	202	19	–
CN(C)c1ccc(C2=NOC(CN3C(=O)c4ccccc4S3(=O)=O)C2)cc1 (configuration not stated)	–	3.4	–	13	–	18	–
Cc1sc(NC(=O)C2C3CCC(O3)C2C(=O)O)nc1-c1ccc(CC(C)C)cc1 (configuration not stated)	–	–	–	17.6	–	–	–
CCOC(=O)[C@@]12CCCC=C1N(CCc1ccc(Cl)cc1)C(=O)[C@H]2CC(=O)N1CCC(c2ccccc2)CC1	–	·	–	–	·	·	·
N/C(=N\C(=O)OCc1ccccc1)N(Cc1ccccc1)C(C#CC1=CCCCC1)Cc1ccccc1 (configuration not stated)	–	·	–	–	·	·	·
COC(=O)[C@]12C=CCN1[C@H](c1ccc(C(F)(F)F)cc1)c1c(c3ccccc3n1S(=O)(=O)c1ccc(C)cc1)C2	–	·	–	–	·	·	·
OC[C@H]1O[C@@H](c2nc3ccc(-c4nc(-c5cccs5)no4)cc3[nH]2)C[C@@H]1O	–	·	6.1	15	·	16	–
Cc1ccc(O)c(C2=NNC(c3ccc(Cl)cc3)C2)c1 (configuration not stated)	–	·	5.7	15	·	13	–
CC(/C=N/NC(=O)c1nn(C)c(C)c1Br)=C\c1ccccc1	–	–	–	13.8	–	–	–
O=C(O)CC/C(=N\NC(=O)c1ccncc1)c1ccccc1	–	·	–	–	·	·	·
O=C(N=C1N(Cc2ccccc2)[C@@H](Cc2ccccc2)[C@]2(C=C3CCCCC3n3c(=O)n(-c4ccccc4)c(=O)n32)N1C(=O)OCc1ccccc1)c1ccccc1 (some centres not stated)	–	·	–	–	·	·	·
O=c1c(-c2ccc3c(c2)OCCO3)coc2cc(O)cc(O)c12	–	5.8	–	14	145	15	–
C=CCN1C=CC(=C/C=C(/C#N)C(=O)OCC)C=C1	–	4.57	5.6	15.8	142.8	15.5	–
SMILES	ssDAF12 agonist	NF-kB expr up	hcDAF-12 act	hgDAF12 agonist	APP 5'UTR act	hgDAF12 conf	LXRb DAF12 ctr
Cc1ccc(NC(=S)N/C(=N/S(=O)(=O)c2ccccc2)c2ccccc2)cc1	–	–	–	18!	–	13	–
COc1cc2c(cc1NC(=O)CSc1nnc(-c3ccccn3)n1-c1ccccc1)oc1ccccc12	–	·	–	–	·	·	·
Cc1csc2nc(CSc3nc4ccccc4o3)cn12	–	–	–	13	–	–	–
c1ccc(-c2cn3nc(-c4ccccc4)c(-c4ccccc4)nc3n2)cc1	–	–	–	–	–	·	·
Cc1c(C(=O)NCCc2ccccc2)oc2ccccc12	–	·	–	16	·	14	–
COc1ccc(C(=O)C2(C(=O)NC3CCCC3)CC(c3ccccc3C(F)(F)F)=NO2)cc1 (configuration not stated)	–	·	–	–	·	·	·
C=CCN(C(=O)[C@@H](C)[C@@H](O)c1ccc(Cl)cc1)c1ccccc1	–	·	–	–	·	·	·
CCCCNc1ncnc2c1cnn2Cc1ccc(Cl)cc1	–	·	–	–	·	·	·
COc1ccc(/C(N)=N/OC(=O)c2ccco2)cc1OC	–	–	–	18	–	13	–
COC(=O)c1ccc(COc2ccc(/C=N/Nc3cccc(C(=O)O)c3)cc2)cc1	1.4	·	–	17.0	·	13.3	–
O=C1C(NC(=O)C(F)(F)Br)CCCCN1Cc1cccc(C(F)(F)F)c1 (configuration not stated)	–	·	–	–	·	·	·
O=C(NC1CCCCCCC1)c1ccccc1O	–	–	–	–	–	·	·
COCCCNC(=O)CSc1nnc(-c2cccnc2)n1C1CCCCC1	–	·	–	–	·	·	·
O=C(OCC#CCSc1nnc(-c2cccc3ccccc23)o1)c1cccc(C(F)(F)F)c1	–	·	–	–	·	·	·
O=C(Nc1ccc(N2CCCC2)cc1)c1ccc2ccccc2c1	–	–	–	16	–	12	–
c1ccc2c(-c3nc4ccccc4[nH]3)cccc2c1	–	·	–	–	·	·	·
c1ccc(OC2CCN(c3ncnc4sccc34)CC2)cc1	–	·	–	–	·	·	·
CN1C2C=C3C(C#N)=C(N)C(C#N)(C#N)[C@H](c4c(F)cccc4F)[C@H]3C1CC2 (some centres not stated)	–	–	–	–	–	·	·
Nc1nc2ccccc2n1C(=O)CCc1ccccc1	–	–	–	14	–	18	–
Cc1ccc(Cc2c(-c3ccc(Br)cc3)nc3ccc(Cl)cn23)cc1	–	·	–	–	·	·	·
Cc1cc(C(=O)COC(=O)c2ccc(Cl)c(S(N)(=O)=O)c2)c(C)n1C1CC1	–	·	–	13.8	·	15.1	–
Nc1nc2ccccc2n1C(=O)c1cccs1	1.0	4.7	–	15	–	13	–

Compound activity as filed in PubChem BioAssay.
